Some test systems named below: SK-MEL-2 melanoma; EKVX NSCLC; SN12C renal; UO-31 renal; TK-10 renal; ACHN renal; CAKI-1 renal; A498 renal; CCRF-CEM leukemia; MOLT-4 leukemia; RPMI-8226 leukemia; OVCAR-8 ovarian; SK-OV-3 ovarian; IGROV1 ovarian; OVCAR-3 ovarian; NCI/ADR-RES ovarian; OVCAR-5 ovarian; OVCAR-4 ovarian; HS 578T breast.
Assay in all cases: NCI-60 one-dose screen, 48 h (100 = growth as untreated, 0 = no growth, -100 = all killed)
What all share (settings): 10 µM unless noted

Compounds without any hit were thinned out: in the full panel of roughly 83,000, 20% have a hit.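 Each cell line was grown in a 96-well plate and treated with one concentration of compound for 48 hours. Values below 10 were considered active.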 Unmarked numbers belong to inactive results. Active and inactive are the calls of the source.

In the case of `O=c1[nH][n+](-c2ccc(Cl)cc2)no1`, the growth with SK-MEL-2 melanoma is 75.4%; with EKVX NSCLC it was 60.6%; with SN12C renal, 73.5%; in the test with UO-31 renal it was 27%; in the test with TK-10 renal, 70.8%; in the test on ACHN renal it was 40.7%. Further, the growth is 18.5% in the test on CAKI-1 renal; 82.6% with A498 renal; 55.3% with CCRF-CEM leukemia; 44.4% in the test with MOLT-4 leukemia; 79.2% in the test with RPMI-8226 leukemia; 69.9% in the test on OVCAR-8 ovarian. For the same compound, the growth was 86.8% with SK-OV-3 ovarian, 70.5% in the test with IGROV1 ovarian, 86.8% in the test on OVCAR-3 ovarian and 79.9% in the test with NCI/ADR-RES ovarian.
Take `O=c1c2cc(F)ccc2sc2c(NCCN3CCCCC3)nc3ccccc3c12`: the growth in the test with SK-MEL-2 melanoma was 98.7%; with EKVX NSCLC it was 61%; in the test on SN12C renal, 48.6%; in the test with UO-31 renal, 27.1%; with TK-10 renal, 77.7%; with ACHN renal, 42.7%. The growth in the test on CAKI-1 renal was 38.6%; in the test on A498 renal it was 61.6%; with CCRF-CEM leukemia, 44.3%; with MOLT-4 leukemia, 27.5%; in the test with OVCAR-8 ovarian, 57.6%; in the test with OVCAR-5 ovarian it was 69.3%. For the same compound, the growth with OVCAR-4 ovarian was 50.7%; in the test on SK-OV-3 ovarian, 78.8%; in the test on IGROV1 ovarian, 27.3%; in the test on OVCAR-3 ovarian, 31.5%; in the test on HS 578T breast it was 56%; in the test with NCI/ADR-RES ovarian, 67.1%.
Consider `Cn1c(=O)c2[nH]c(NN)nc2n(C)c1=O`, for which the growth with SK-MEL-2 melanoma is 105%; with EKVX NSCLC, 120%; with SN12C renal, 108%; in the test with UO-31 renal it was 90.8%; in the test with TK-10 renal, 107%; in the test on ACHN renal, 105%. In addition, the growth was 96% in the test on CAKI-1 renal; 109% with A498 renal; 92.4% in the test on CCRF-CEM leukemia; 96.1% in the test with MOLT-4 leukemia; 96% in the test with RPMI-8226 leukemia; 129% with OVCAR-8 ovarian. The growth is 116% with OVCAR-4 ovarian; 114% in the test with SK-OV-3 ovarian; 116% with IGROV1 ovarian; 118% with OVCAR-3 ovarian; 122% with HS 578T breast; 113% with NCI/ADR-RES ovarian.
In the case of `COc1cccc2c1C(=O)c1c(O)c3c(c(O)c1C2=O)CC(O)(/C(C)=N/NC(=O)CCCCC(=O)N/N=C(\C)C1(O)Cc2c(O)c4c(c(O)c2C(OC2CC(N)C(O)C(C)O2)C1)C(=O)c1c(OC)cccc1C4=O)CC3OC1CC(N)C(O)C(C)O1` (centres undefined), the growth with SK-MEL-2 melanoma was -56.9% [5 µM] (active); in the test on EKVX NSCLC, -16.2% [5 µM] (active); with SN12C renal, -2.85% [5 µM] (active); in the test on UO-31 renal, -16.9% [5 µM] (active); with TK-10 renal, -29.5% [5 µM] (active); in the test on ACHN renal, -33.6% [5 µM] (active). Besides, the growth was -40% [5 µM] (active) in the test with CAKI-1 renal; -84.5% [5 µM] (active) in the test on A498 renal; -26.4% [5 µM] (active) with CCRF-CEM leukemia; -46.8% [5 µM] (active) with MOLT-4 leukemia; -66% [5 µM] (active) with RPMI-8226 leukemia; 5% [5 µM] (active) with OVCAR-8 ovarian. Besides, the growth is 7.09% [5 µM] (active) in the test with OVCAR-5 ovarian; -7% [5 µM] (active) with SK-OV-3 ovarian; -37.2% [5 µM] (active) in the test on OVCAR-3 ovarian; -40.4% [5 µM] (active) in the test with HS 578T breast; 75.6% [5 µM] with NCI/ADR-RES ovarian.
As to `COc1nc(N(C)O)nc(N(C)O)n1`, the growth is 70.9% in the test with SK-MEL-2 melanoma; 31.2% with EKVX NSCLC; 42.5% with SN12C renal; 36.9% with UO-31 renal; 32.5% in the test on TK-10 renal; 11.2% in the test with ACHN renal. For the same compound, the growth with CAKI-1 renal is 36.3%; in the test on A498 renal, 76.7%; in the test with CCRF-CEM leukemia, 14.4%; in the test on MOLT-4 leukemia, 35.7%; in the test on OVCAR-8 ovarian, 27.1%; in the test on OVCAR-5 ovarian, 53.6%. Further, the growth with OVCAR-4 ovarian was 33.3%; with SK-OV-3 ovarian, 32%; in the test on IGROV1 ovarian it was 54.7%; in the test with OVCAR-3 ovarian, 9.27% (active); in the test with HS 578T breast, 87.9%; with NCI/ADR-RES ovarian, 14.9%.
As for `COc1cc(/C=N/Nc2ncc(-c3cc4cc5c(cc4o3)OCO5)s2)cc(OC)c1OC`, the growth in the test on SK-MEL-2 melanoma is 79.7%; with EKVX NSCLC, 71.4%; with SN12C renal, 71.2%; with UO-31 renal, 66.8%; in the test on TK-10 renal it was 101%; with ACHN renal, 74.3%. Further, the growth was 64.2% in the test on CAKI-1 renal; 75.6% in the test on A498 renal; 26% with CCRF-CEM leukemia; 18.6% in the test with MOLT-4 leukemia; 6.26% (active) in the test on RPMI-8226 leukemia; 30% with OVCAR-8 ovarian. Further, the growth in the test on OVCAR-4 ovarian is 68.7%; with IGROV1 ovarian it was 66.7%; in the test on OVCAR-3 ovarian it was 67.2%; in the test with HS 578T breast it was 89.6%; with NCI/ADR-RES ovarian, 26.3%.
With `Cc1ccc2nc(C)c(-c3nnc(SCc4ccc(C#N)cc4)o3)n2c1`, the growth in the test on SK-MEL-2 melanoma was 101%; in the test on EKVX NSCLC, 83.8%; in the test on SN12C renal, 92.9%; with UO-31 renal, 67%; with TK-10 renal it was 120%; in the test on ACHN renal it was 88.4%. Besides, the growth in the test with CAKI-1 renal is 85.3%; in the test with A498 renal, 72%; in the test with CCRF-CEM leukemia, 117%; in the test on MOLT-4 leukemia, 101%; with RPMI-8226 leukemia, 93.6%; in the test with OVCAR-8 ovarian, 108%. Also, the growth is 95.8% in the test on OVCAR-4 ovarian; 89.5% in the test with IGROV1 ovarian; 109% in the test with OVCAR-3 ovarian; 93.2% in the test with HS 578T breast; 90.6% in the test with NCI/ADR-RES ovarian.
For the compound `CC(=O)O[C@]1(C(C)=O)CCC2C3C[C@H](C)C4=CC(=O)CC[C@]4(C)C3CC[C@@]21C` (some centres undefined), the growth was 98.1% in the test with SK-MEL-2 melanoma; 72.6% in the test on EKVX NSCLC; 63.1% with SN12C renal; 65.6% in the test with UO-31 renal; 106% with TK-10 renal; 96.6% in the test on ACHN renal. In addition, the growth is 73.8% with CAKI-1 renal; 103% in the test on A498 renal; 81.8% in the test with CCRF-CEM leukemia; 81.7% in the test on MOLT-4 leukemia; 58.9% in the test on RPMI-8226 leukemia; 91.7% in the test on OVCAR-8 ovarian. For the same compound, the growth in the test with OVCAR-4 ovarian was 93%; in the test on SK-OV-3 ovarian it was 81.9%; with IGROV1 ovarian it was 81.6%; with OVCAR-3 ovarian, 115%; in the test with HS 578T breast, 130%; in the test on NCI/ADR-RES ovarian, 79.6%.

The values are drawn from PubChem BioAssay (NCI).
